Test results published in PubChem BioAssay AID819 (Columbia University Molecular Screening Center, 2007).
The campaign covered roughly 94,000 compounds. About 280 (0.3%) were called active.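 Rule for the calls: active = activation above 40%, about the mean plus 3 SD, also judged a hit on visual image review; inconclusive = activation above 40% but not a hit on visual review; inactive = activation not above 40% and no visual hit.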 For the sample, actives were picked, then their nearest neighbours and some compounds at random.

Experiment: enhancers of NFkB p65 translocation in HUVEC – imaging, IL-1B stimulus, high-content imaging, primary screen (AID 819);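 note: percent activation is computed from the nuclear over cytoplasmic p65 intensity ratio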
Details: HUVEC IL-1B NFkB p65 nuclear translocation imaging; at 2 µM; stronger effect = higher value

SMILES | activation
CCOc1ccccc1/C=c1\sc2nc(-c3ccco3)nn2c1=O | 53.9% (active)
CCOC(=O)C1=C(C)NC(C)=C(C(=O)OCC)C1c1ccccn1 | 1.56% (inactive)
O=C(Nc1ccccc1[N+](=O)[O-])C1C(c2ccccc2)=C1c1ccccc1 | -5.91% (inactive)
CCn1c(Cc2cccs2)nnc1SCC(=O)c1ccc(C)cc1 | 8.94% (inactive)
CCOC(=O)c1c(NC(=O)CCC(=O)NCc2ccco2)sc2c1CCCC2 | 1.18% (inactive)
Cc1cccc(-n2ncc(C#N)c2-n2cccc2)c1 | -2.16% (inactive)
O=C(Cc1ccc(S(=O)(=O)N2CCOCC2)s1)NCCC(c1ccccc1)c1ccccc1 | 7.66% (inactive)
Nc1ccc(-c2sc(N)nc2-c2ccccc2)cc1 | -1.63% (inactive)
CCN(CC)c1nc(-c2ccccc2)cc(C(F)(F)F)c1C#N | 1.7% (inactive)
O=C(COC(=O)c1ccccc1NC(=O)c1ccco1)Nc1ccc2c(c1)OC(F)(F)O2 | 0.88% (inactive)
c1ccc(-n2ncc3c(N4CCCC4)ncnc32)cc1 | 12.2% (inactive)
O=c1c2c(nc3nc[nH]n13)CCC2 | 17.9% (inactive)
NS(=O)(=O)c1ccc(Nc2nc(-c3ccccc3)cs2)cc1 | -18.6% (inactive)
ONC(=Nc1ccc(Cl)cc1)c1ccccc1Cl | 16.3% (inactive)
CCC(C)n1c(-c2cc(OC)c(OC)c(OC)c2)nc2nc3ccccc3nc21 (stereo not given) | 6.63% (inactive)
C=CCn1c(Cn2nnc3ccccc32)nnc1SCC(=O)N/N=C/c1cc(Br)cc(OC)c1O | -7.49% (inactive)
COc1ccc(C(=O)n2nc(-c3ccc(C)cc3)nc2N)cc1OC | -6.6% (inactive)
Cc1nnc(SCC(=O)N/N=C/c2cn(-c3ccccc3)nc2-c2ccc(F)cc2)n1-c1ccccc1 | -16.3% (inactive)
COc1cccc(-c2cc(C(=O)N/N=C/c3ccc(OC)c(COC(C)=O)c3)c3ccccc3n2)c1 | 0.06% (inactive)
Cc1ccc(NC(=O)C(C)c2cccc(C(=O)c3ccccc3)c2)cc1 (stereo not given) | -0.9% (inactive)

SMILES | activation
CCN(CC)CCNc1ccc(Cl)cc1[N+](=O)[O-] | 11.6% (inactive)
CCOC(=O)c1c(NC(=O)CSc2nnc(CNc3ccc(C)cc3C)o2)sc(C)c1C | 13.4% (inactive)
CCOc1ccccc1C(=O)NCc1ccco1 | 8.02% (inactive)
Cc1nn(C)c(Oc2ccccc2)c1[N+](=O)[O-] | -6.86% (inactive)
CCCC1NC(=O)NC(C)=C1C(=O)OCC (stereo not given) | -16.9% (inactive)
CC(C)(CCl)C(=O)Nc1ccc(Sc2ccc(F)cc2)cc1 | -5.55% (inactive)
CCOC(=O)C1=C(CN2CCc3ccccc32)NC(=O)NC1c1cc(C)ccc1C (stereo not given) | 3.45% (inactive)
O=c1c(-c2ccc3c(c2)OCCO3)c(C(F)(F)F)oc2cc(O)cc(O)c12 | 9.87% (inactive)
COC(=O)CNC(=O)c1ccccc1[N+](=O)[O-] | 2.74% (inactive)
Cc1[nH][nH]c(=O)c1C(c1ccc(-c2ccc(Cl)cc2)o1)c1c(C)[nH][nH]c1=O | 49.6% (active)
Cc1cc2c(cc1C)N(C(=O)CN1C(=O)c3ccccc3C1=O)C(C)(C)c1ssc(=S)c1-2 | 17.4% (inactive)
CC1CCC2(CC1)NC(=O)N(CC(=O)c1cccn1C)C2=O (stereo not given) | -10.9% (inactive)
Cc1cc(C(=O)OCC(=O)Nc2ccc(F)c(F)c2)c(C)o1 | -18.7% (inactive)
Cc1cccc(-c2nc3c(c(SCC(=O)N4CCOCC4)n2)CCCC3)c1 | 16.6% (inactive)
Cc1ccccc1/[N+]([O-])=C/c1ccncc1 | 15.8% (inactive)
Cc1ccc(NC(=S)N/N=C2/CCCc3c(C)cc(C)cc32)cc1 | 10.5% (inactive)
CN(CC#CCC(c1ccccc1)c1ccccc1)C(C)(C)C | 6.49% (inactive)
CCC(=O)Nc1ccc2nc(C)n(Cc3ccccc3Cl)c(=O)c2c1 | -5.54% (inactive)
O=C(NC1CCc2ccccc21)C12CN(Cc3ccccc3)CC1C(c1cccc([N+](=O)[O-])c1)=NO2 (stereo not given) | -3.33% (inactive)
O=c1nc2s/c(=C\c3ccco3)c(=O)n2nc1Cc1ccccc1 | 10.3% (inactive)

SMILES | activation
CON(C)S(=O)(=O)c1ccc2c(c1)NC(=O)C1CCCN21 (stereo not given) | 6.63% (inactive)
Cc1nnc(SCC(=O)NC(=O)NC2CCCC2)n1N | -1.65% (inactive)
COc1ccc(C(=O)Cc2cnn(-c3ccccc3)c2)c(O)c1 | 52.4% (active)
COc1ccc(C(=O)Nc2nc(-c3ccc(OC)cc3)c(-c3ccc([N+](=O)[O-])cc3)s2)cc1 | 1.5% (inactive)
c1ccc(-c2csc(N3CCc4ccccc4C3)n2)cc1 | -1.32% (inactive)
COC(=O)CNC(c1ccccc1Cl)c1cc(Br)ccc1NC(=O)CCN1CCOCC1 (stereo not given) | 0.94% (inactive)
CCN1CCN(Cc2c(O)ccc3c(=O)c(-c4ccc(OC)c(OC)c4)c(C(F)(F)F)oc23)CC1 | 65.5% (active)
O=C(Nc1cc2ccccc2oc1=O)C1CCCCC1 | -8.41% (inactive)
Cc1nn(C)cc1/C=C1\CCC/C(=C\c2cn(C)nc2C)C1=O | -13.1% (inactive)
O=C(Cc1ncc(C(F)(F)F)cc1Cl)Nc1cccc(Br)c1 | 13.4% (inactive)
CCN(CC)C(=O)CSC1c2ccccc2C(=O)N1c1ccccc1 (stereo not given) | 16.1% (inactive)
COc1ccc(NC(=O)CCNC(=O)Cn2ccc3ccccc3c2=O)c(OC)c1 | 49.9% (active)
CCCCNC(=O)CCn1c(=S)[nH]c2cc3c(cc2c1=O)OCO3 | -3.47% (inactive)
Cc1cccc(C)c1-n1c(C)cc(/C=C2\C(=O)NN(c3ccccc3)C2=O)c1C | -7.75% (inactive)
O=C(O)c1ccccc1-c1ccccc1C(=O)Nc1cccc2ccccc12 | 8.14% (inactive)
CCOc1ccc(C(CCc2ccccc2)NC(=O)c2ccc(OC)c(OC)c2)cc1OCC (stereo not given) | -8.44% (inactive)
COC(=O)c1c(NC(=O)c2cccs2)sc2c1CCCC2 | -38.1% (inactive)
Cc1cc(OC(=O)c2c(Cl)cccc2Cl)nc(C)n1 | 23% (inactive)
O=C(CN1CCN(S(=O)(=O)c2ccc3ccccc3c2)CC1)NC(=O)NC1CCCCC1 | -3.21% (inactive)
CS(=O)(=O)N(CC(=O)Nc1ccc(F)cc1F)c1cccc([N+](=O)[O-])c1 | 2.79% (inactive)
